Bioassay records: PubChem, National Center for Advancing Translational Sciences (NCATS)
KinaseGlo FLuc – Kinase-Glo luciferase inhibition (counter-screen); Potency, µM (titrated, usually from 38.3 µM), for inactives: at the highest dose activity change, negative = inhibition, usual class: inhibitors; AID 1379; Q27757; Kinase-Glo luciferase, ATP luminescence, 8 min; actives 0.28% (n = 200,000); active = well fitted inhibition curve with a large enough effect; inconclusive = small, poorly fitted or top-dose-only effect; note: potency is the fitted concentration of half-maximal effect; nearly all actives have a fitted effect of over 60% in size
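Inhibition of Kinase-Glo luciferase light generation was assessed at 10 uM ATP in pH 7.2 imidazole buffer, with luminescence measured after eight minutes at ambient temperature.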
PNC assembly inh – blocks assembly of the perinucleolar compartment; activity change (PNC), negative = inhibition, % at 10 µM; AID 2417; actives 3.1% (n = 140,000); PC3M PTB-GFP, PNC prevalence imaging, 16 h; stronger effect = lower value;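 active = readout at or below -70, meaning at least 70% loss of cells showing the perinucleolar compartment, a nuclear body marking cancer cells; inconclusive = readout between -30 and a set limit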;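 note: plate controls were DMSO wells for no effect and camptothecin positive control wells for full effect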
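Read-out is percentage of cells bearing a perinucleolar compartment, from automated 20x imaging of fixed, Hoechst-stained PC3M PTB-GFP cells. Cells were seeded 4 h, then exposed 16 h to compound (23 nl of library stock) in duplicate plates.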
ALDH1A1 inh – ALDH1A1 (human) enzyme inhibition; P00352; Purified ALDH1A1, NADH fluorescence, propionaldehyde substrate; Potency, µM (doses to about 75.3 µM), for inactives: at the highest dose activity, negative = inhibition, hits mostly inhibitors; actives 7.3% (n = 220,000);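 note: potency is the fitted concentration of half-maximal effect; plate controls were no enzyme wells and a reference inhibitor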
Target sequence (P00352 whole entry, looked up): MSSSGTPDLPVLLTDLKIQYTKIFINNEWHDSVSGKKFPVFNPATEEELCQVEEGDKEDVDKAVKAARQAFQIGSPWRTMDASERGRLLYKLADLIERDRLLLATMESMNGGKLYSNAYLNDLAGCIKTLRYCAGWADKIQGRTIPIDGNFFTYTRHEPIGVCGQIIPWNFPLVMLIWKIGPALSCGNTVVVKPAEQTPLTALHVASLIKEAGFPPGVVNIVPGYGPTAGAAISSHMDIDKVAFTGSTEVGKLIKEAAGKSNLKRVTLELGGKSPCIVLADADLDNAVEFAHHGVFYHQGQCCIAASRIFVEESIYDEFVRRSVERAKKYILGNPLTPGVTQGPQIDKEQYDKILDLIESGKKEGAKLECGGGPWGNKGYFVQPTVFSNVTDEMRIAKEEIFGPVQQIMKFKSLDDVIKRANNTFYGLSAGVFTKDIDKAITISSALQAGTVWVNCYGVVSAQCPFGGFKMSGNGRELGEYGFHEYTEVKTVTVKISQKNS
HPGD inh – inhibitors of human 15-hydroxyprostaglandin dehydrogenase (HPGD). P15428. purified HPGD, NADH fluorescence kinetic, PGE2 substrate. actives 4.3% (n = 150,000). Potency, µM, for inactives: at the top dose activity change, negative = inhibition, actives largely listed as inhibitors; note: potency is the fitted concentration of half-maximal effect
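NADH formation kinetics: reaction with 30 uM PGE2 and 1 mM NAD+ (final), 20 nM enzyme, Tris-HCl pH 8 with Tween 20, after 15 min compound preincubation at room temperature. Fluorescence change, last versus first of five reads.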
LMNA splice mod – changes lamin A minigene splicing in HeLa cells; HeLa LMNA splicing GFP/RFP minigene ratio, 48 h; Potency, µM (titrated, usually from 46.1 µM), for inactives: at the top dose ratio change, negative = inhibition, hits mostly inhibitors; actives 0.01% (n = 200,000); AID 1487; active = well fitted inhibition curve with a large enough effect in the signal ratio, with a control signal flat, not every such curve was filed as active; inconclusive = small, poorly fitted or top-dose-only effect, or effect the other way, or a change in a side signal; the % refers to the signal ratio; note: potency is the fitted concentration of half-maximal effect
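S3 HeLa cells stably expressing lamin A-EGFP splicing minigene plus DsRed2, 600 cells/well, 48 h compound exposure at 37C. Laser-scanning cytometry; analysed as GFP (500-530 nm)/RFP (575-640 nm) total intensity ratio; 0.5% DMSO vehicle.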
Numbers without * were called inactive; ? = inconclusive; / = not tested or not shown; [ ] = another dose, or the depositor's remark. Compounds with a hit are over-represented: about 10% of the library has one in this group of screens. Unless noted, calls come from the whole dose curve; as a rule, active = well fitted inhibition curve with a large enough effect (not every such curve was filed as active); inconclusive = small, poorly fitted or top-dose-only effect, or another doubt; inactive = no such curve, though single readings can be large or run the other way. Unless noted, % is set by controls: 0 for no effect and ±100 for the full control effect.

SMILES | KinaseGlo FLuc | PNC assembly inh | ALDH1A1 inh | HPGD inh | LMNA splice mod
CC(=O)c1cccc(S(=O)(=O)NCCc2csc3nc(-c4ccc(F)cc4)nn23)c1 | / | / | / | / | -17.1%[46 µM]
O=C(c1cc2c(s1)CCCC2)N1CCN(c2ccccc2)CC1 | / | / | 22.4µM* | / | /
O=C(NCCC1=CCCCC1)C1CCC(CNS(=O)(=O)c2ccccc2)CC1 (stereo not drawn) | -0.6% | -12.2 | 0.562µM* | -13.2% | 8.5%
Cn1c(CO)cnc1SCc1ccc([N+](=O)[O-])cc1 | -6.4% | 6.4 | 28.2µM* | -2.0% | -7.1%
CCCCC(=O)NC(=S)NNC(=O)CC#N | -0.5% | -29.5 | 22.4µM* | -21.4% | 8.3%
O=C=Nc1ccc(Cl)c(Cl)c1 | / | / | -9.0% | -9.8% | /
Cc1ccc(-c2cnn(-c3cccc([N+](=O)[O-])c3)c2N)cc1 | -10.1% | -87.2* | ? | 35.5µM* | 0.0%
O=C(c1cccc(NS(=O)(=O)c2cccc([N+](=O)[O-])c2)c1)N1CCOCC1 | 1.3% | / | -2.9% | / | -14.2%[46 µM]
NC(=O)c1nn(-c2cccc(Cl)c2)c(=O)cc1O | 0.4% | -100.0* | 2.8% | -7.6% | -2.0%
CCOc1cc(C(=O)Nc2ccc(-c3nnc4n3CCCCC4)cc2)cc(OCC)c1OCC | / | / | / | / | 12.6%[46 µM]
COc1ccccc1CNC(=O)C(C)n1c(=O)cc(C(F)(F)F)c2c(C)nn(C)c21 (stereo not drawn) | / | / | / | / | 7.6%[46 µM]
COc1ccc(N2CC(NC(=O)C3CCCCC3)CC2=O)cc1 (stereo not drawn) | / | / | / | / | 8.5%[46 µM]
COc1cccc(-c2nc(-c3ccccn3)no2)c1OC | -1.9% | -84.4* | ? | -23.7% | 2.4%
Cc1nc(NCCCO)c(C#N)c2c1COC(C)(C)C2 | / | -121.8* | ? | / | -6.0%
CC(C)(C)OC(=O)N[C@@H](Cc1ccccc1)c1nnc(SCC(=O)O)o1 | -5.6% | -5.7 | 1.2% | -0.8% | 9.9%
CCOC(=O)c1c(C)c(C(=O)NCc2ccc(OC)cc2)c(C)n1C | 2.8% | / | 7.94µM* | / | /
N#C/C(=C(/O)CN1CCN(c2ccccc2F)CC1)c1nc(-c2ccc(Cl)cc2)cs1 | -0.2% | 2.2 | 14.7% | -9.5% | 0.2%
O=C1CC(N2CCN(c3ccccn3)CC2)C(=O)N1CC(c1ccccc1)c1ccccc1 (stereo not drawn) | -0.6% | -28.5 | 3.16µM* | -27.3% | ?
Cc1nn(C)c2c1c(-c1ccccc1)cc(=O)n2Cc1ccccc1C#N | / | / | / | / | 9.4%[46 µM]
C=CCSC1=N/C(=C\C=C\c2ccco2)C(=O)S1 | -0.7% | 24.4 | 20µM* | -23.1% | 1.7%
NS(=O)(=O)O | / | / | 14.9% | -13.8% | /
CCn1c(SCC(=O)N/N=C(\C)c2ccncc2)nnc1-c1ccc(C)cc1 | / | / | 20µM* | / | /
COc1ccc(CCNC(=O)c2ccc(CN3CCC(Cc4ccccc4)CC3)cc2)cc1 | 3.0% | 18.6 | 7.3% | -5.8% | -6.3%
CCOC(=O)C(=O)Nc1ccc(OCc2ccccc2)cc1 | -11.2% | / | 25.1µM* | / | -3.8%[46 µM]
Cc1oc(-c2ccc3c(c2)OCCO3)cc1C(=O)O | 12.6µM* | 25.6 | ? | ? | 7.7%
SMILES | KinaseGlo FLuc | PNC assembly inh | ALDH1A1 inh | HPGD inh | LMNA splice mod
CSC1=N/C(=C\c2ccc(Br)o2)C(=O)S1 | -7.0% | -8.7 | ? | -11.1% | -2.6%
O=C(c1ccc(Cl)cc1)N1CCCOC1 | 0.5% | 32.9 | 18.1% | 8.91µM* | 10.2%
COc1ccc(NS(=O)(=O)c2cccc(C(=O)NNC(=O)c3cc(C)oc3C)c2)cc1 | -1.1% | 31.9 | -5.0% | -7.0% | -4.5%
CCOC(=O)c1c(C)c(C(=O)N2CCCCCC2)c(C)n1C | -1.4% | 13.2 | 0.4% | 15.8µM* | -4.3%
COc1ccc(C(=O)N2CCCC(c3nc(-c4cc(OC)c(OC)c(OC)c4)no3)C2)cc1 (stereo not drawn) | -0.2% | ? | 11.1% | 25.1µM* | 0.2%
CO[C@H]1COC(=O)[C@H](C)NC(=O)C/C=C\[C@@H](C)[C@H](OC)COC(=O)C/C=C\[C@@H]1C | / | / | 2.4%[13.5 µM] | / | /
COc1ccc(C(=O)Nc2ccc(S(=O)(=O)NC(C)(C)C)cc2)cc1[N+](=O)[O-] | 1.9% | / | 17.8µM* | / | /
O=S(=O)(Nc1cccnc1)c1cccs1 | -0.2% | -26.3 | -11.9% | -15.8% | 6.3%
Cc1ccc(N=Cc2nc(-c3ccco3)oc2O)cc1 | 3.6% | -28.3 | ? | -21.1% | 7.8%
C#CCN1C(=O)C(O)(CC(=O)/C=C/c2ccco2)c2ccccc21 (stereo not drawn) | -0.1% | / | 1.58µM* | / | ?
N#C/C(=C\c1ccc(-c2ccc(C(=O)O)cc2)o1)C(=O)NCC1CCCO1 (stereo not drawn) | -0.3% | -11.5 | ? | ? | -3.2%
CC(Oc1ccc(F)cc1)C(=O)NN (stereo not drawn) | -1.4% | 21.9 | 5.01µM* | -9.5% | -7.7%
COc1cc(NC(=S)NC(=O)c2ccccc2C)ccc1NC(=O)c1cccs1 | 3.0% | ? | 25.1µM* | ? | ?
Cc1ccc(S(=O)(=O)N(CC(=O)O)c2cccc(Cl)c2)cc1 | 1.3% | / | 10.2% | -9.5% | /
O=C(/C=C/c1ccc(-c2ccccc2[N+](=O)[O-])o1)c1ccccc1 | 0.5% | 52.7 | 17.8µM* | -27.7% | -7.6%
Cc1ccc(NC(=O)CCC(=O)OCC(=O)c2ccc(Oc3ccc([N+](=O)[O-])cc3)cc2)c(C)c1 | -3.9% | -23.8 | 22.4µM* | -5.4% | 1.5%
CCC(CC)C(=O)N1CCc2cc(OC)c(OC)cc2C1COc1ccc(C(=O)OC)cc1 (stereo not drawn) | / | / | / | / | -16.1%[46 µM]
O=C(NCc1ccc(Cl)cc1)c1cnc(N2CCOCC2)c2ccccc12 | / | / | / | / | 5.5%[46 µM]
Cc1ccc(CCNC(=O)CNC(=S)N(Cc2ccccc2)Cc2cccnc2)cc1 | 0.2% | / | -13.9% | / | /
COc1ccccc1OCCCC(=O)Nc1ccc([N+](=O)[O-])cc1Br | 1.3% | / | -3.9% | / | ?
C[C@@H](c1ccccc1)N1C(=O)[C@H]2[C@H]3[C@H](O)[C@H](O)C/C(=N/OCc4ccccc4)[C@@H]3CC[C@@H]2C1=O | / | / | 6.3%[13.5 µM] | / | /
CCOC(=O)C1(CC2CCCCO2)CCN(S(=O)(=O)c2cc(C)cs2)CC1 (stereo not drawn) | -6.2% | / | 10µM* | / | /
COc1ccccc1/C=C/C=N/n1c(-c2ccncc2)n[nH]c1=S | 0.5% | ? | 4.1% | 14.1µM* | ?
